Bioassay records deposited in PubChem by PCMD.
Many of the other results were omitted from the sample, so hits are more common in it than they were.
FXIIa single – human FXIIa protease inhibitors, primary screen, biochemical, single well | inhibition, % at 10 µM | Coagulation factor XII (Homo sapiens), P00748 | 33,000 tested, 0.2% active | purified human FXIIa, AMC substrate fluorescence, 2 h; in the data active means inhibition above about 30%;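 further: 0% = enzyme with vehicle only and 100% = no enzyme blank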
FXIa single inh – human FXIa protease inhibitors, primary screen, biochemical, single compound per well; Coagulation factor XI (Homo sapiens), P03951; 33,000 tested, 0.3% active; inhibition, % at 10 µM; purified human FXIa, fluorogenic AMC substrate cleavage; AID 687, 2007;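 active means inhibition above 40% in the primary screen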;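 further: 0% = enzyme without compound and 100% = blank wells lacking enzyme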
Target sequence (P03951 19-387 limits assumed): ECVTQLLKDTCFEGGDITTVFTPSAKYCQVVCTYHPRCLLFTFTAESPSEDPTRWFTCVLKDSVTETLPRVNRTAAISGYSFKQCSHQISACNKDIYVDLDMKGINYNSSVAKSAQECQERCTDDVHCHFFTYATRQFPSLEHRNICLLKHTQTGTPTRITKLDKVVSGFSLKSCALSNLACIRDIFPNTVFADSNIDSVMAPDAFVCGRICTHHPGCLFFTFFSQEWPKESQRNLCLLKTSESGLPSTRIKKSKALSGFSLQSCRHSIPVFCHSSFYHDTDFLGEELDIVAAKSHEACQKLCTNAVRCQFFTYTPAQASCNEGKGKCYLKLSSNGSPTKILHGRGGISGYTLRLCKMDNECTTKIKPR
Target sequence (P03951 388-625 limits assumed): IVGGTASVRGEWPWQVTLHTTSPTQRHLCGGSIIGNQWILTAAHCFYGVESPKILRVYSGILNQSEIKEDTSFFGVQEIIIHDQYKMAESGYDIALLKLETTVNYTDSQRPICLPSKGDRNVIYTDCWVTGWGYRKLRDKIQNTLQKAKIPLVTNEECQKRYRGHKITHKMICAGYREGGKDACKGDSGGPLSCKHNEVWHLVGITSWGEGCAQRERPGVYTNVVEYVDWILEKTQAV
Numbers without * were called inactive.

Cc1ccc(-c2n[nH]c(=O)c3ccccc23)cc1S(=O)(=O)N(C)CCO was read as FXIIa single -13 and FXIa single inh 18.
Cc1ccc(C(=O)n2nnc3ccccc32)cc1 was read as FXIIa single 68* and FXIa single inh 97*.
Screening O=C(c1cccn2c(=O)c3cc4ccccc4cc3nc12)N1CCN(c2ccccc2)CC1 returned FXIIa single 5 and FXIa single inh -6.
For Cc1ccccc1N(C(=O)Cn1nnc(-c2cccs2)n1)C(C(=O)NCCC(C)C)c1ccco1 (configuration not stated) the results were FXIIa single 9 and FXIa single inh -7.
For O=C(Oc1cccc2cccnc12)c1ccco1 the results were FXIIa single 10 and FXIa single inh -5.
For CC(C(N)=O)N1C(=O)c2cccc3cccc1c23 (configuration not stated) the results were FXIIa single 4 and FXIa single inh 5.
Cc1ccc(NS(=O)(=O)c2ccc(OCC(=O)N3CCOCC3)cc2)cc1 was read as FXIIa single 8 and FXIa single inh 99*.
For Cc1cccc(NC(=O)c2snc3c(=O)[nH]cnc23)c1 the results were FXIIa single -14 and FXIa single inh 103*.
O=C(c1cc(-c2ccncc2)nc2ccccc12)N1CCN(S(=O)(=O)/C=C/c2ccccc2)CC1 was read as FXIIa single -10 and FXIa single inh -12.
For CCC(=O)Oc1ccc(C(=O)Nc2ccc3c(c2)C(=O)N(C2CCCCC2)C3=O)cc1 the results were FXIIa single -20 and FXIa single inh -8.
Screening COc1ccc2c(=O)cc(-c3ccccc3)n(C)c2c1 returned FXIIa single -13 and FXIa single inh 105*.
`O=C(NCc1ccccc1)c1ccc(CS(=O)(=O)c2ccccc2)o1` gave FXIIa single -3 and FXIa single inh -4.
Cc1ccc(-c2cc(-c3ccccc3)c3c(N)c(S(C)(=O)=O)sc3n2)cc1 was read as FXIIa single 51* and FXIa single inh -5.
`O=C(Oc1cccc(-n2cnnn2)c1)c1ccco1` gave FXIIa single 47* and FXIa single inh 45*.
Screening Cc1ccc(C(=O)n2nc(-c3cccnc3)nc2N)cc1 returned FXIIa single 92* and FXIa single inh 42*.
For COC(=O)CSc1nnc(CNS(=O)(=O)c2ccc(Cl)cc2)n1C the results were FXIIa single 4 and FXIa single inh -6.
Screening COc1ccc2c(c1)c1ccccc1n2C returned FXIIa single 5 and FXIa single inh 1.
For N#Cc1cc2c(nc1SCC(=O)Nc1sc3c(c1C#N)CCC3)CCC2 the results were FXIIa single 2 and FXIa single inh 42*.
For CCOc1cccc2cc(C(N)=O)c(=NCc3ccccc3)oc12 the results were FXIIa single -8 and FXIa single inh 52*.
`Cc1nc(SCC(=O)N2c3ccccc3Sc3ccccc32)n[nH]1` gave FXIIa single -16 and FXIa single inh 30.
`Clc1ccccc1C(c1nnnn1Cc1ccco1)N1CCN(Cc2ccco2)CC1` (configuration not stated) gave FXIIa single 4 and FXIa single inh -2.
For COc1ccc(-c2nc(N)n(C(C)=O)n2)cc1 the results were FXIIa single 27 and FXIa single inh -2.
For CC12CN(S(=O)(=O)c3ccccc3)CC(C)(CN(S(=O)(=O)c3ccccc3)C1)C2 the results were FXIIa single 4 and FXIa single inh 5.
`CCOC(=O)c1c(NS(C)(=O)=O)sc2c1CCC(C)C2` (configuration not stated) gave FXIIa single 7 and FXIa single inh -5.
For O=C(C1CCCCC1)N1CCCC(c2nc3c(nnn3Cc3ccccc3)c(=O)[nH]2)C1 (configuration not stated) the results were FXIIa single -13 and FXIa single inh 0.
COc1ccc(Cn2nnnc2C(c2ccccc2Cl)N2CCC(C(N)=O)CC2)cc1 (configuration not stated) was read as FXIIa single 2 and FXIa single inh 45*.
`CNC(=O)COC(=O)c1[nH]c(C)c(C(C)=O)c1C` gave FXIIa single 6 and FXIa single inh 46*.
CCN(C(=O)c1ccco1)c1nnc(-c2ccc(OC)cc2)s1 was read as FXIIa single 3 and FXIa single inh 5.
COc1ccc(C2CCCN2C(=O)Nc2ccccc2)cc1OC (configuration not stated) was read as FXIIa single 2 and FXIa single inh 5.
`Cc1ccc(N=C(NO)c2nonc2N)cc1` gave FXIIa single 14 and FXIa single inh 2.
CC(C)CNc1c(N)c(=O)oc2ccccc12 was read as FXIIa single -1 and FXIa single inh 1.
For COc1cc(C(N)=O)ccc1OCc1ccccc1 the results were FXIIa single 4 and FXIa single inh 2.
CCn1c(=O)c2c3c(sc2n2c(=S)[nH]nc12)CCC3 was read as FXIIa single -14 and FXIa single inh 19.
For Cn1nc(Oc2nc(N3CCOCC3)nc(N3CCOCC3)n2)ccc1=O the results were FXIIa single 14 and FXIa single inh 13.
`O=C(Nc1nn[nH]n1)C12CC3CC(CC(C3)C1)C2` gave FXIIa single 8 and FXIa single inh -1.
Screening CC(=O)N[C@H]1C[C@@H]1c1ccccc1 returned FXIIa single 6 and FXIa single inh 3.
O=C(c1ccccc1)N1CCN(C(=O)c2ccccc2)CC1 was read as FXIIa single 3 and FXIa single inh -1.
For C=CCNc1cc(C)oc(=O)c1C(=O)CCC the results were FXIIa single 10 and FXIa single inh 3.
O=C(c1ccc2c(c1)OCO2)N1CCN(c2ccc(F)cc2)CC1 was read as FXIIa single 33* and FXIa single inh 4.
`Cc1cccc2c1N1C(=O)c3c(C(=O)O)cccc3C1CC2C` (configuration not stated) gave FXIIa single 3 and FXIa single inh 6.
Screening N#Cc1cc2c(nc1SCC(=O)Nc1sc3c(c1C#N)CCC3)CCCCCC2 returned FXIIa single 7 and FXIa single inh -5.
Screening O=C(CSc1cn(Cc2ccccc2)c2ccccc12)N1CCOCC1 returned FXIIa single -17 and FXIa single inh -13.
C/C(=N/NC(=O)c1ccoc1C)C12CC3CC(CC(C3)C1)C2 was read as FXIIa single 10 and FXIa single inh -4.
`CC(=O)Oc1cc2oc(=O)cc(C)c2cc1OC(C)=O` gave FXIIa single -1 and FXIa single inh 0.
`CCc1cccc(NC(=O)c2snc3c(=O)[nH]cnc23)c1` gave FXIIa single 5 and FXIa single inh 0.
O=C(Nc1ccc(N2CCN(C(=O)c3ccccc3)CC2)cc1)c1ccc2c(c1)OCO2 was read as FXIa single inh 36.
`COc1ccc(C2=NOC3(CC(=O)N(c4ccc(C)cc4)C3=O)C2)c(OC)c1` (configuration not stated) gave FXIIa single 6 and FXIa single inh 4.
COc1ccc(C(=O)n2nc(-c3ccccc3)nc2N)cc1OC was read as FXIIa single 62* and FXIa single inh 1.
`O=S(=O)(Nc1cccc2nsnc12)c1ccccc1` gave FXIIa single 8 and FXIa single inh 48*.
`Cc1cc(C)c2nc(SC(C)C#N)cc(C)c2c1` (configuration not stated) gave FXIIa single 5 and FXIa single inh 8.
`O=C(CC12CC3CC(CC(C3)C1)C2)Nc1cccc2ncccc12` gave FXIIa single 8 and FXIa single inh 6.
Screening CC(C)n1c(SCC(=O)Nc2nc3c(s2)CCCC3)nc2c1c(=O)n(C)c(=O)n2C returned FXIIa single 4 and FXIa single inh -10.
